Data taken from PubChem BioAssay AID1159580 (chemical genetic matrix, 2015).
Values joined by “and” are separate entries in the source; they are usually repeats but may differ in a detail not shown here. Identical values can stand only once. Among all 5,500 compounds or so, about 2,000 (36%) were called active. About 18% were inconclusive and are not listed. Cut-off read from the data, not from the text of the source: active = normalized growth mostly below about 0.91 (no sharp cut-off); inconclusive = no clear call, values can overlap the other calls; inactive = mostly above about 0.92. This is one part of the list.

Test: chemical genetic growth profiling, strain panel (AID 1159580);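 note: tested at 20 µM; growth read once vehicle control cultures reached saturation at 30 °C; 1 = growth at the plate median or of vehicle wells; lower values mean less growth of the strain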
Details: S. cerevisiae deletion strains, growth OD

Measured: normalized growth

O=C(O[C@@H]1Cc2c(O)cc(O)cc2O[C@@H]1c1cc(O)c(O)c(O)c1)c1cc(O)c(O)c(O)c1
0.798 (active) and 1.02 (inactive): locus YHR030C, strain SLT2, stronger effect = lower value
0.148 (active) and 1.01 (inactive): locus YJL095W, strain BCK1, stronger effect = lower value
inactive: locus YBR021W, strain FUR4, stronger effect = lower value 1.01 | locus YBR171W, strain sec66, stronger effect = lower value 0.976 | locus YCL016C, strain dcc1, stronger effect = lower value 0.934 | locus YCL069W, strain vba3, stronger effect = lower value 0.94 | locus YCR088W, strain abp1, stronger effect = lower value 1.01 | locus YDL005C, strain med2, stronger effect = lower value 0.994 | locus YDL040C, strain nat1, stronger effect = lower value 0.979 | locus YDL185W, strain tfp1, stronger effect = lower value 0.994 | locus YDR001C, strain nth1, stronger effect = lower value 1 | locus YDR101C, strain arx1, stronger effect = lower value 0.966 | locus YDR159W, strain sac3, stronger effect = lower value 1.02 | locus YDR195W, strain ref2 0.905 | locus YDR318W, strain mcm21, stronger effect = lower value 0.951 | locus YDR392W, strain spt3, stronger effect = lower value 0.931 | locus YEL061C, strain CIN8 (second series), stronger effect = lower value 0.982 | locus YER016W, strain bim1, stronger effect = lower value 0.978 | locus YER110C, stronger effect = lower value 1.03 | locus YER155C, strain BEM2 (second series), stronger effect = lower value 0.893 | locus YER155C, strain BEM2, stronger effect = lower value 0.955 | locus YGL078C, strain dbp3, stronger effect = lower value 1.01 | locus YGL167C, strain pmr1, stronger effect = lower value 0.981 | locus YGL227W, strain vid30, stronger effect = lower value 1.02 | locus YGL240W, strain doc1, stronger effect = lower value 0.961 | locus YGR078C, strain PAC10, stronger effect = lower value 0.865 | locus YGR252W, strain gcn5, stronger effect = lower value 0.864 | locus YHR079C, strain IRE1 (second series), stronger effect = lower value 0.999 | locus YHR079C, strain IRE1, stronger effect = lower value 1.03 | locus YHR094C, strain hxt1, stronger effect = lower value 1.01 | locus YIL125W, strain kgd1, stronger effect = lower value 1 | locus YIR030C, strain dcg1, stronger effect = lower value 0.999 | locus YJL092W, strain hpr5, stronger effect = lower value 0.986 | locus YJL115W, strain asf1, stronger effect = lower value 0.988 | locus YJL129C, strain trk1, stronger effect = lower value 1.02 | locus YJL154C, strain vps35, stronger effect = lower value 0.992 | locus YJL168C, strain set2, stronger effect = lower value 0.998 | locus YJR066W, strain TOR1, stronger effect = lower value 0.936 | locus YKL009W, strain mrt4, stronger effect = lower value 1.04 | locus YKL068W, stronger effect = lower value 1 | locus YKL085W, strain MDH1 (second series), stronger effect = lower value 1.01 | locus YKL085W, strain MDH1, stronger effect = lower value 1.01 | locus YKL160W, strain elf1, stronger effect = lower value 0.936 | locus YKR001C, strain vps1, stronger effect = lower value 0.914 | locus YKR026C, strain gcn3, stronger effect = lower value 0.998 | locus YKR091W, strain srl3, stronger effect = lower value 0.996 | locus YLL041C, strain sdh2, stronger effect = lower value 0.962 | locus YLR102C, strain apc9, stronger effect = lower value 1.04 | locus YLR113W, strain HOG1, stronger effect = lower value 1.06 | locus YLR262C, strain YPT6, stronger effect = lower value 0.664 | locus YLR384C, strain iki3, stronger effect = lower value 0.94 | locus YML032C, strain rad52, stronger effect = lower value 1.01 | locus YML120C, strain ndi1, stronger effect = lower value 0.967 | locus YML124C, strain tub3, stronger effect = lower value 1 | locus YMR078C, strain ctf18, stronger effect = lower value 1.01 | locus YMR125W, strain sto1, stronger effect = lower value 1.07 | locus YMR129W, stronger effect = lower value 0.973 | locus YNL183C, strain NPR1, stronger effect = lower value 0.968 | locus YNL248C, strain rpa49, stronger effect = lower value 0.952 | locus YNL250W, strain rad50, stronger effect = lower value 1.02 | locus YNL271C, strain bni1, stronger effect = lower value 1 | locus YNL298W, strain CLA4, stronger effect = lower value 1 | locus YNL307C, strain MCK1, stronger effect = lower value 0.99 | locus YNL322C, strain KRE1 (second series), stronger effect = lower value 1.04 | locus YNR049C, strain mso1, stronger effect = lower value 0.986 | locus YOL012C, strain htz1 0.219 | locus YOL147C, strain pex11, stronger effect = lower value 0.97 | locus YOR136W, strain idh2, stronger effect = lower value 0.966 | locus YOR144C, strain elg1, stronger effect = lower value 0.971 | locus YOR231W, strain MKK1, stronger effect = lower value 1.02 | locus YOR290C, strain snf2, stronger effect = lower value 0.894 | locus YOR316C, strain cot1, stronger effect = lower value 1.02 | locus YPL078C, strain atp4, stronger effect = lower value 0.947 | locus YPL240C, strain hsp82, stronger effect = lower value 0.98 | locus YPL256C, strain CLN2, stronger effect = lower value 1.05 | locus YPR119W, strain clb2, stronger effect = lower value 1.02 | locus YPR141C, strain kar3, stronger effect = lower value 0.995 | locus YPR163C, strain tif3, stronger effect = lower value 1.01 | locus YPR167C, strain met16, stronger effect = lower value 0.951
active: locus YAL021C, strain ccr4, stronger effect = lower value 0.284 | locus YAL026C, strain drs2, stronger effect = lower value 0.781 | locus YAL030W, strain snc1, stronger effect = lower value 0.874 | locus YBL061C, strain skt5, stronger effect = lower value 0.77 | locus YBR009C, strain hhf1, stronger effect = lower value 0.823 | locus YBR023C, strain chs3, stronger effect = lower value 0.746 | locus YBR229C, strain ROT2, stronger effect = lower value 0.889 | locus YBR231C, strain swc5, stronger effect = lower value 0.688 | locus YBR279W, strain paf1, stronger effect = lower value 0.821 | locus YCL011C, strain gbp2, stronger effect = lower value 0.855 | locus YCL029C, strain bik1, stronger effect = lower value 0.866 | locus YCL061C, strain MRC1, stronger effect = lower value 0.913 | locus YDL035C, strain GPR1, stronger effect = lower value 0.333 | locus YDL074C, strain BRE1, stronger effect = lower value 0.576 | locus YDL101C, strain DUN1, stronger effect = lower value 0.385 | locus YDL192W, strain arf1, stronger effect = lower value 0.872 | locus YDR069C, strain doa4, stronger effect = lower value 0.413 | locus YDR137W, strain rgp1, stronger effect = lower value 0.839 | locus YDR162C, strain NBP2, stronger effect = lower value 0.14 | locus YDR297W, strain sur2, stronger effect = lower value 0.832 | locus YDR334W, strain swr1, stronger effect = lower value 0.837 | locus YDR335W, strain msn5, stronger effect = lower value 0.879 | locus YDR388W, stronger effect = lower value 0.929 | locus YDR502C, strain sam2, stronger effect = lower value 0.855 | locus YEL003W, strain gim4, stronger effect = lower value 0.85 | locus YEL037C, strain rad23, stronger effect = lower value 0.905 | locus YER015W, strain faa2, stronger effect = lower value 0.682 | locus YER111C, strain swi4, stronger effect = lower value 0.845 | locus YER167W, strain BCK2, stronger effect = lower value 0.801 | locus YFR010W, strain ubp6, stronger effect = lower value 0.865 | locus YGL086W, strain mad1, stronger effect = lower value 0.776 | locus YGL173C, strain kem1, stronger effect = lower value 0.567 | locus YGL248W, strain PDE1, stronger effect = lower value 0.536 | locus YGL253W, strain hxk2, stronger effect = lower value 0.794 | locus YGR135W, strain pre9, stronger effect = lower value 0.861 | locus YHR013C, strain ard1, stronger effect = lower value 0.663 | locus YHR027C, strain rpn1, stronger effect = lower value 0.52 | locus YHR129C, strain ARP1, stronger effect = lower value 0.586 | locus YHR142W, strain chs7, stronger effect = lower value 0.749 | locus YHR200W, strain rpn10, stronger effect = lower value 0.855 | locus YIL066C, strain RNR3, stronger effect = lower value 0.176 | locus YIL073C, strain SPO22, stronger effect = lower value 0.226 | locus YJL095W, strain BCK1 (second series), stronger effect = lower value 0.882 | locus YJL134W, strain LCB3, stronger effect = lower value 0.914 | locus YJL164C, strain tpk1, stronger effect = lower value 0.808 | locus YJL166W, strain qcr8, stronger effect = lower value 0.744 | locus YJL187C, strain SWE1 (second series), stronger effect = lower value 0.29 | locus YJL187C, strain SWE1, stronger effect = lower value 0.837 | locus YJR043C, strain POL32, stronger effect = lower value 0.317 | locus YJR075W, strain HOC1, stronger effect = lower value 0.704 | locus YKL190W, strain CNB1, stronger effect = lower value 0.26 | locus YLL001W, strain dnm1, stronger effect = lower value 0.897 | locus YLL026W, stronger effect = lower value 0.899 | locus YLR027C, strain aat2, stronger effect = lower value 0.829 | locus YLR039C, strain RIC1, stronger effect = lower value 0.331 | locus YLR058C, strain SHM2, stronger effect = lower value 0.373 | locus YLR221C, strain rsa3, stronger effect = lower value 0.87 | locus YLR258W, strain gsy2, stronger effect = lower value 0.898 | locus YLR262C, strain YPT6 (second series), stronger effect = lower value 0.835 | locus YLR268W, strain sec22, stronger effect = lower value 0.832 | locus YLR320W, strain mms22, stronger effect = lower value 0.877 | locus YLR330W, strain CHS5, stronger effect = lower value 0.776 | locus YLR342W, strain FKS1 (second series), stronger effect = lower value 0.297 | locus YLR342W, strain FKS1, stronger effect = lower value 0.649 | locus YLR357W, strain rsc2, stronger effect = lower value 0.704 | locus YLR370C, strain arc18, stronger effect = lower value 0.89 | locus YLR371W, strain rom2, stronger effect = lower value 0.677 | locus YLR418C, strain cdc73, stronger effect = lower value 0.625 | locus YML016C, strain PPZ1, stronger effect = lower value 0.114 | locus YMR058W, strain fet3, stronger effect = lower value 0.174 | locus YMR205C, strain PFK2, stronger effect = lower value 0.821 | locus YMR223W, strain ubp8, stronger effect = lower value 0.887 | locus YMR231W, strain pep5, stronger effect = lower value 0.496 | locus YMR307W, strain GAS1, stronger effect = lower value 0.429 | locus YNL067W, strain RPL9B, stronger effect = lower value 0.692 | locus YNL071W, strain lat1, stronger effect = lower value 0.878 | locus YNL128W, strain TEP1, stronger effect = lower value 0.13 | locus YNL153C, strain GIM3, stronger effect = lower value 0.665 | locus YNL209W, strain ssb2, stronger effect = lower value 0.44 | locus YNL233W, strain BNI4, stronger effect = lower value 0.651 | locus YNL322C, strain KRE1, stronger effect = lower value 0.26 | locus YNR052C, strain pop2, stronger effect = lower value 0.861 | locus YOL006C, strain TOP1, stronger effect = lower value 0.324 | locus YOR001W, strain rrp6, stronger effect = lower value 0.875 | locus YOR061W, strain CKA2, stronger effect = lower value 0.484 | locus YOR069W, strain VPS5, stronger effect = lower value 0.526 | locus YOR070C, strain gyp1, stronger effect = lower value 0.767 | locus YOR080W, strain dia2, stronger effect = lower value 0.754 | locus YOR083W, strain WHI5, stronger effect = lower value 0.882 | locus YOR106W, strain vam3, stronger effect = lower value 0.316 | locus YOR184W, strain ser1, stronger effect = lower value 0.808 | locus YOR265W, strain rbl2, stronger effect = lower value 0.912 | locus YOR270C, strain vph1, stronger effect = lower value 0.499 | locus YPL051W, strain arl3, stronger effect = lower value 0.539 | locus YPL055C, strain LGE1, stronger effect = lower value 0.249 | locus YPL106C, strain sse1, stronger effect = lower value 0.762 | locus YPL241C, strain CIN2, stronger effect = lower value 0.741 | strain wtn01, stronger effect = lower value 0.832
